In PubChem BioAssay AID1159580 (chemical genetic matrix, 2015):
The whole screen tested about 5,500 compounds, of which about 2,000 (36%) were called active. Roughly 18% stayed inconclusive and do not appear here. The list shows a part of the results. Unmarked numbers belong to inactive results. Cut-off read from the data, not from the text of the source: active = normalized growth mostly below about 0.91 (no sharp cut-off); inconclusive = no clear call, values can overlap the other calls; inactive = mostly above about 0.92.

Assay: chemical genetic growth profiling, strain panel (AID 1159580);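 note: tested at 20 µM; growth read once vehicle control cultures reached saturation at 30 °C; 1 = growth at the plate median or of vehicle wells; lower values mean less growth of the strain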
Conditions: growth OD

For `COC(=O)[C@@]1(C)CCC[C@]2(C)c3ccc(O)c(C(C)C)c3CCC12` (stereo partly specified), the normalized growth (S. cerevisiae deletion strains, locus YJR066W, strain TOR1, hits give low values) was 0.689 (active), the normalized growth (S. cerevisiae deletion strains, locus YKL009W, strain mrt4, hits give low values) was 0.859 (active) and the normalized growth (S. cerevisiae deletion strains, locus YKL068W, hits give low values) was 0.979. The normalized growth (S. cerevisiae deletion strains, locus YKL085W, strain MDH1 (second series), hits give low values) was 0.522 (active), the normalized growth (S. cerevisiae deletion strains, locus YKL085W, strain MDH1, hits give low values) was 0.522 (active) and the normalized growth (S. cerevisiae deletion strains, locus YKL160W, strain elf1, hits give low values) was 0.881 (active). The normalized growth (S. cerevisiae deletion strains, locus YKR001C, strain vps1, hits give low values) was 0.231 (active), the normalized growth (S. cerevisiae deletion strains, locus YKR026C, strain gcn3, hits give low values) was 0.978 and the normalized growth (S. cerevisiae deletion strains, locus YKR091W, strain srl3, hits give low values) was 0.976. The normalized growth (S. cerevisiae deletion strains, locus YLL001W, strain dnm1, hits give low values) was 0.937, the normalized growth (S. cerevisiae deletion strains, locus YLL026W, hits give low values) was 0.843 (active) and the normalized growth (S. cerevisiae deletion strains, locus YLL041C, strain sdh2, hits give low values) was 0.965. The normalized growth (S. cerevisiae deletion strains, locus YLR027C, strain aat2, hits give low values) was 0.354 (active), the normalized growth (S. cerevisiae deletion strains, locus YLR039C, strain RIC1, hits give low values) was 0.245 (active) and the normalized growth (S. cerevisiae deletion strains, locus YLR058C, strain SHM2, hits give low values) was 0.661 (active). The normalized growth (S. cerevisiae deletion strains, locus YLR102C, strain apc9, hits give low values) was 0.95, the normalized growth (S. cerevisiae deletion strains, locus YLR113W, strain HOG1, hits give low values) was 0.284 (active) and the normalized growth (S. cerevisiae deletion strains, locus YLR221C, strain rsa3, hits give low values) was 0.619 (active). For the same molecule, the normalized growth (S. cerevisiae deletion strains, locus YLR258W, strain gsy2, hits give low values) was 0.786 (active), the normalized growth (S. cerevisiae deletion strains, locus YLR262C, strain YPT6 (second series), hits give low values) was 0.208 (active) and the normalized growth (S. cerevisiae deletion strains, locus YLR268W, strain sec22, hits give low values) was 0.85 (active). For the same molecule, the normalized growth (S. cerevisiae deletion strains, locus YLR320W, strain mms22, hits give low values) was 0.695 (active), the normalized growth (S. cerevisiae deletion strains, locus YLR330W, strain CHS5, hits give low values) was 0.662 (active) and the normalized growth (S. cerevisiae deletion strains, locus YLR342W, strain FKS1 (second series), hits give low values) was 0.42 (active). The normalized growth (S. cerevisiae deletion strains, locus YLR342W, strain FKS1, hits give low values) was 0.596 (active), the normalized growth (S. cerevisiae deletion strains, locus YLR357W, strain rsc2, hits give low values) was 1 and the normalized growth (S. cerevisiae deletion strains, locus YLR370C, strain arc18, hits give low values) was 1.01. For the same molecule, the normalized growth (S. cerevisiae deletion strains, locus YLR371W, strain rom2, hits give low values) was 0.444 (active), the normalized growth (S. cerevisiae deletion strains, locus YLR384C, strain iki3, hits give low values) was 0.998 and the normalized growth (S. cerevisiae deletion strains, locus YLR418C, strain cdc73, hits give low values) was 0.297 (active). The normalized growth (S. cerevisiae deletion strains, locus YML016C, strain PPZ1, hits give low values) was 0.889 (active), the normalized growth (S. cerevisiae deletion strains, locus YML032C, strain rad52, hits give low values) was 0.732 (active) and the normalized growth (S. cerevisiae deletion strains, locus YML120C, strain ndi1, hits give low values) was 0.222 (active). For the same molecule, the normalized growth (S. cerevisiae deletion strains, locus YML124C, strain tub3, hits give low values) was 0.922 (active), the normalized growth (S. cerevisiae deletion strains, locus YMR058W, strain fet3, hits give low values) was 0.919 and the normalized growth (S. cerevisiae deletion strains, locus YMR078C, strain ctf18, hits give low values) was 0.96. The normalized growth (S. cerevisiae deletion strains, locus YMR125W, strain sto1, hits give low values) was 0.959, the normalized growth (S. cerevisiae deletion strains, locus YMR129W, hits give low values) was 0.96 and the normalized growth (S. cerevisiae deletion strains, locus YMR205C, strain PFK2, hits give low values) was 0.649 (active). The normalized growth (S. cerevisiae deletion strains, locus YMR223W, strain ubp8, hits give low values) was 0.828 (active), the normalized growth (S. cerevisiae deletion strains, locus YMR231W, strain pep5, hits give low values) was 0.996 and the normalized growth (S. cerevisiae deletion strains, locus YMR263W, strain SAP30, hits give low values) was 0.657 (active). The normalized growth (S. cerevisiae deletion strains, locus YMR307W, strain GAS1, hits give low values) was 0.509 (active), the normalized growth (S. cerevisiae deletion strains, locus YNL067W, strain RPL9B, hits give low values) was 0.903 and the normalized growth (S. cerevisiae deletion strains, locus YNL071W, strain lat1, hits give low values) was 0.684 (active). For the same molecule, the normalized growth (S. cerevisiae deletion strains, locus YNL153C, strain GIM3, hits give low values) was 0.788 (active), the normalized growth (S. cerevisiae deletion strains, locus YNL183C, strain NPR1, hits give low values) was 0.715 (active) and the normalized growth (S. cerevisiae deletion strains, locus YNL209W, strain ssb2, hits give low values) was 0.856 (active). The normalized growth (S. cerevisiae deletion strains, locus YNL233W, strain BNI4, hits give low values) was 0.563 (active), the normalized growth (S. cerevisiae deletion strains, locus YNL248C, strain rpa49, hits give low values) was 0.916 and the normalized growth (S. cerevisiae deletion strains, locus YNL250W, strain rad50, hits give low values) was 0.934. For the same molecule, the normalized growth (S. cerevisiae deletion strains, locus YNL271C, strain bni1, hits give low values) was 0.971, the normalized growth (S. cerevisiae deletion strains, locus YNL298W, strain CLA4, hits give low values) was 0.883 (active) and the normalized growth (S. cerevisiae deletion strains, locus YNL307C, strain MCK1, hits give low values) was 0.502 (active). The normalized growth (S. cerevisiae deletion strains, locus YNL322C, strain KRE1 (second series), hits give low values) was 0.985, the normalized growth (S. cerevisiae deletion strains, locus YNR049C, strain mso1, hits give low values) was 0.964 and the normalized growth (S. cerevisiae deletion strains, locus YNR052C, strain pop2, hits give low values) was 0.629 (active). For the same molecule, the normalized growth (S. cerevisiae deletion strains, locus YOL012C, strain htz1) was 0.967, the normalized growth (S. cerevisiae deletion strains, locus YOL147C, strain pex11, hits give low values) was 0.681 (active) and the normalized growth (S. cerevisiae deletion strains, locus YOR001W, strain rrp6, hits give low values) was 0.636 (active). For the same molecule, the normalized growth (S. cerevisiae deletion strains, locus YOR061W, strain CKA2, hits give low values) was 0.859 (active), the normalized growth (S. cerevisiae deletion strains, locus YOR069W, strain VPS5, hits give low values) was 0.854 (active) and the normalized growth (S. cerevisiae deletion strains, locus YOR070C, strain gyp1, hits give low values) was 0.693 (active). For the same molecule, the normalized growth (S. cerevisiae deletion strains, locus YOR080W, strain dia2, hits give low values) was 0.715 (active), the normalized growth (S. cerevisiae deletion strains, locus YOR083W, strain WHI5, hits give low values) was 0.835 (active) and the normalized growth (S. cerevisiae deletion strains, locus YOR106W, strain vam3, hits give low values) was 0.373 (active). The normalized growth (S. cerevisiae deletion strains, locus YOR136W, strain idh2, hits give low values) was 0.929, the normalized growth (S. cerevisiae deletion strains, locus YOR144C, strain elg1, hits give low values) was 0.711 (active) and the normalized growth (S. cerevisiae deletion strains, locus YOR184W, strain ser1, hits give low values) was 0.355 (active). The normalized growth (S. cerevisiae deletion strains, locus YOR231W, strain MKK1, hits give low values) was 0.575 (active), the normalized growth (S. cerevisiae deletion strains, locus YOR265W, strain rbl2, hits give low values) was 0.741 (active) and the normalized growth (S. cerevisiae deletion strains, locus YOR270C, strain vph1, hits give low values) was 0.612 (active). The normalized growth (S. cerevisiae deletion strains, locus YOR290C, strain snf2, hits give low values) was 0.776 (active), the normalized growth (S. cerevisiae deletion strains, locus YOR316C, strain cot1, hits give low values) was 0.984 and the normalized growth (S. cerevisiae deletion strains, locus YPL051W, strain arl3, hits give low values) was 0.539 (active). For the same molecule, the normalized growth (S. cerevisiae deletion strains, locus YPL055C, strain LGE1, hits give low values) was 0.403 (active), the normalized growth (S. cerevisiae deletion strains, locus YPL078C, strain atp4, hits give low values) was 0.924 and the normalized growth (S. cerevisiae deletion strains, locus YPL106C, strain sse1, hits give low values) was 0.505 (active). For the same molecule, the normalized growth (S. cerevisiae deletion strains, locus YPL240C, strain hsp82, hits give low values) was 0.697 (active), the normalized growth (S. cerevisiae deletion strains, locus YPL256C, strain CLN2, hits give low values) was 0.682 (active) and the normalized growth (S. cerevisiae deletion strains, locus YPR119W, strain clb2, hits give low values) was 0.799 (active). For the same molecule, the normalized growth (S. cerevisiae deletion strains, locus YPR141C, strain kar3, hits give low values) was 0.987, the normalized growth (S. cerevisiae deletion strains, locus YPR163C, strain tif3, hits give low values) was 0.817 (active) and the normalized growth (S. cerevisiae deletion strains, locus YPR167C, strain met16, hits give low values) was 0.773 (active). For the same molecule, the normalized growth (S. cerevisiae deletion strains, strain wtn01, hits give low values) was 0.812 (active) and the normalized growth (S. cerevisiae strains, strain wild type, hits give low values) was 0.458 (active).
